PubChem BioAssay AID1053173 (Broad Institute, 2014)
Out of some 1,500 compounds screened, about 390 (26%) were called active. The rule behind the calls is not given here. These entries were drawn from the full list. Potency and affinity values are given separately.

biological target: Histone-lysine N-methyltransferase NSD2 (Homo sapiens) (UniProt O96028); test: blockers of NSD2 H4 peptide methylation – biochemical, AlphaScreen, cherry-picked samples, dose response (AID 1053173); conditions: 120 min; series mostly up to 10 µM; activity change, negative = inhibition: at the top concentration;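 note: 0% = neutral control wells and -100% = positive control wells on each plate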
Sequence (O96028 whole entry, looked up): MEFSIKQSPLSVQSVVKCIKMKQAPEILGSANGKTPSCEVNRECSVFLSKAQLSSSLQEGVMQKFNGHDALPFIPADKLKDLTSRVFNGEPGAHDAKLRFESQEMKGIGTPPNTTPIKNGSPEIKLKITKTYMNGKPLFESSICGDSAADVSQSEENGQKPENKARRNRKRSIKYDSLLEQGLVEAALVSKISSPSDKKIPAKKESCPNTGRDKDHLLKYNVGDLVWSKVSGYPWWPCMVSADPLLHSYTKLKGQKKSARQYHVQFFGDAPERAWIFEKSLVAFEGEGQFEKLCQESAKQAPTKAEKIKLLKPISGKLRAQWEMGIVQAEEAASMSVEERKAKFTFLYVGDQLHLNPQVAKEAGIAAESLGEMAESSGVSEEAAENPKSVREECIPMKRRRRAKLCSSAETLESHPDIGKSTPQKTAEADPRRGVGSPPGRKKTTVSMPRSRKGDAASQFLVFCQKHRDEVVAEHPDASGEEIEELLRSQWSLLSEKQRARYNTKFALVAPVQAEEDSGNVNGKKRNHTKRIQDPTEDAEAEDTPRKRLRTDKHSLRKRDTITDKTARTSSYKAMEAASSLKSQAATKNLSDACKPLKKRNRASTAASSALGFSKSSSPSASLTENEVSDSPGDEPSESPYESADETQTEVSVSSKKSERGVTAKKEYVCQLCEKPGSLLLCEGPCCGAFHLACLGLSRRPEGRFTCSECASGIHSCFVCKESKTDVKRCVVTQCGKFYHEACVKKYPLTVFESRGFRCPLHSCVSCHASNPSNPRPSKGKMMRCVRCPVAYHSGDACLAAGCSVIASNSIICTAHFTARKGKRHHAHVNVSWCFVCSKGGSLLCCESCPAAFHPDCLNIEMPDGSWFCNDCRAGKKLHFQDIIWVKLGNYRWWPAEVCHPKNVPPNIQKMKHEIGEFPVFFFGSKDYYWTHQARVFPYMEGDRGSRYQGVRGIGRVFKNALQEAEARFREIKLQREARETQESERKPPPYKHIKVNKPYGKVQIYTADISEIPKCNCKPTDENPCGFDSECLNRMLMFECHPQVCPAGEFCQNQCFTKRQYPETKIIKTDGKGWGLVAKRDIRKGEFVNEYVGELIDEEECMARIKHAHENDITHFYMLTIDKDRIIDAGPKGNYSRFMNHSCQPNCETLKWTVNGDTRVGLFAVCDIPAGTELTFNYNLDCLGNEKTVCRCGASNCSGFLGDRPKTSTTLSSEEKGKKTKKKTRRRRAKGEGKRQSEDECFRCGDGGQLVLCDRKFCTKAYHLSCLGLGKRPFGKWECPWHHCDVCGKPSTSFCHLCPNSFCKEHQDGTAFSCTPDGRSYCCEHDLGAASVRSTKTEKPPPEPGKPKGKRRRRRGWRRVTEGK

Activity change, negative = inhibition, inactive:
O=C(OCc1cnc(Cl)s1)c1cccs1 -1.1%
Cc1ccc(N2CS(=O)(=O)/C(=C/N(C)C)C2=O)cc1 5.06%
Cn1c(CSCc2ccccc2)nnc1SCC(=O)Nc1nccs1 0.187%
O=C(CC1C(=O)N(c2ccccc2)C(=S)N1c1ccccc1)c1ccc(Br)cc1 (configuration not stated) -0.56%
CCn1c(O)c(/C=N/n2cnnc2)sc1=S 0.542%
CCOc1ccc(-c2nnc(SCc3nc4ccccc4[nH]3)n2N)cc1 -2.78%
CCOC(=O)C(Oc1ccc2c(-c3ccc(OC)cc3)cc(=O)oc2c1C)c1ccccc1 (configuration not stated) -0.617%
CCOC(=O)c1c(C#N)c(SCC(=O)Nc2ccc(OC)cc2)nc2c1CN(CC)CC2 -3.26%
COc1ccc(OCCSc2nnc(CCNC(=O)c3ccc(Cl)c(Cl)c3)n2C)cc1 1.83%
COc1cccc(CN2C(=O)C(C)N(C(=O)c3c(F)cccc3F)c3ccccc32)c1 (configuration not stated) -4.93%
CN1CCN(c2ccc(S(=O)(=O)N3CCOCC3)cc2NC(=O)COc2ccc(F)cc2Cl)CC1 -1.77%
COc1ccc(C2C(C(=O)/C=C/c3ccco3)=C(O)C(=O)N2CCN2CCOCC2)cc1OC (configuration not stated) 2.35%
COc1ccc(CCNC(=O)Nc2ccc3c(c2)c(=O)n(C)n3CC=C(C)C)cc1OC 1.5%
CCc1nnc(NC(=O)c2ccc(COc3ccccc3)o2)s1 0.577%
CCc1nnc(NC(=O)c2ccc3ccccc3n2)s1 -0.466%
CCC1(c2ccc(F)cc2)NC(=O)N(CC(=O)N(CCC#N)c2ccccc2)C1=O (configuration not stated) -0.318%
Cc1ccc(S(=O)(=O)N(C)C)cc1NC(=O)/C=C/c1cccs1 1.54%
CC1(C)Cc2sc3c(=O)[nH]c(=S)[nH]c3c2CO1 1.02%
CCOc1ccc(N2CC(C(=O)NCCc3c[nH]c4ccc(OC)cc34)CC2=O)cc1 (configuration not stated) 0.809%
Cc1ccc(NC(=O)Cn2nnc(C(=O)NCc3ccccc3)c2N)cc1C -0.362%
Cc1cc(C(=O)COC(=O)c2ccc([N+](=O)[O-])o2)c(C)n1CC1CCCO1 (configuration not stated) -9.09%
COc1ccc(C(c2c(C)[nH]n(-c3ccccc3)c2=O)c2c(C)[nH]n(-c3ccccc3)c2=O)cc1OC -9%
C/C(CC(=O)Nc1ccccn1)=N\NC(=O)C(=O)Nc1cccc(Cl)c1C -0.689%
COCCN(C(=O)CCC(=O)Nc1ccccn1)C(C(=O)NC(C)C)c1ccc(C)cc1 (configuration not stated) -2.62%
Cc1ccc(C(C[N+](=O)[O-])c2c(C)[nH]n(-c3ccccc3)c2=O)cc1 (configuration not stated) -2.59%
Cc1[nH]n(-c2ccccc2)c(=O)c1C(C[N+](=O)[O-])c1ccc(F)cc1 (configuration not stated) 1.48%
CCN(CC)C(=O)COC(=O)C1=NN(c2cc(C)ccc2C)C(=O)CC1 -3.17%
COC(=O)CCCC(=O)NC1CC(C)(C)Cc2c1cnn2-c1ccc(C)cc1 (configuration not stated) -0.494%
Cc1cccc(-c2nnc(SCC(=O)c3ccc(O)cc3O)n2C)c1 0.938%
C=CCn1c(SCc2ccc(C#N)cc2)nnc1-c1ccc(C)cc1 -2.38%
C=CCn1c(SCC(=O)N2CCN(c3ccccc3)CC2)nnc1-c1ccco1 -4.63%
CN(C)c1cccc2c1c(NC(=O)Nc1ccccc1)nn2C -5.26%
O=C(c1ccc2c(c1)OCO2)C1CCCN(Cc2ccc3cccc(F)c3n2)C1 (configuration not stated) -1.24%
CCNc1ccccc(C(=O)/C=C/c2ccc3c(c2)OCO3)c1=O -2.99%
CC(Cc1c[nH]c2ccccc12)C(=O)NCc1ccco1 (configuration not stated) -7.92%
CCOC(=O)N1CCN(C2=Nc3cccc4cccc2c34)CC1 0.355%
CSc1ncccc1C(=O)Nc1nc2c(C)cccc2s1 4.37%
Nc1ncnc(NCc2ccccc2)c1[N+](=O)[O-] 0.484%
COc1ccc(COc2ncnc3ccc(Br)cc23)cc1F 1.25%
COc1ccc(CCNC(=O)C2CCN(C(=O)c3ccccc3C)CC2)cc1 0.092%
Cc1cccc(N(CC(=O)NC(C)(C)C)C(=O)CS(=O)CC(=O)Nc2ccc3c(c2)OCO3)c1 (configuration not stated) 0.013%
CC(=O)N1CCN(Cc2nc3cc(NC(=O)Cn4nc(C)c5ccccc5c4=O)ccc3n2C)CC1 1.58%
[O-][n+]1cccc2c(Br)cc(Br)c(O)c21 -3.88%
OC(COc1ccc2ccccc2c1Cl)CN1CCOCC1 (configuration not stated) -1.1%
CCCCN(CC)CCNC(=O)CN(C)S(=O)(=O)c1ccc2c(c1)c(=O)n(C)c(=O)n2C -9.9%
Cc1ccc(C(=O)Nc2ccc(CC(=O)O)cc2)o1 -1.83%
CCCc1cc(Nc2ccccc2C)n2ncnc2n1 6.66%
N#Cc1c(SCC(=O)OCc2ccccc2)nsc1SCC(=O)OCc1ccccc1 -2.54%
Cc1cc(Cl)ccc1OCCCC(=O)N1CCOCC1 1.3%
CCN(CC)Cc1c(O)c(Cl)cc2c(C)cc(=O)oc12 -7.42%
O=S(=O)(c1ccc(-c2nnco2)cc1)N1CCCCC1 -4.33%
O=C(CSc1nnc2ccccn12)NNC(=O)c1ccc([N+](=O)[O-])cc1 -0.222%
O=C1CC(N2CCOCC2)=NN1c1ccc([N+](=O)[O-])cc1 -2.73%
O=C(c1ccc(N2CCOCC2)c([N+](=O)[O-])c1)N1CCN(Cc2ccccc2)CC1 -3.51%
c1cc(-c2ccoc2)n2ccnc2c1 -3.71%
CCN1C(=O)c2ccccc2S(=O)(=O)c2ccc(C(=O)NC(C)C)cc21 -0.906%
CC1CN(Cc2c(O)ccc3c(=O)c(-c4ccccc4Cl)coc23)CC(C)O1 (configuration not stated) 0.635%
CCCCN1C(=O)C(=Nc2cccc3cnccc23)c2ccccc21 -3.19%
CN(C)CCNc1nc(-c2ccco2)c2c(c1C#N)CC(C)(C)OC2 -1.66%
COc1ccc(C2CC(c3ccc(Cl)cc3)=NN2C(C)=O)cc1 (configuration not stated) -1.06%
Cc1ccnc(N2CCC(C(=O)NC3CCCCCC3)CC2)n1 -2.18%
NC(=O)c1[nH]cnc1N=NN(CCO)Cc1ccccc1 0.49%
CC(Oc1ccc(Cl)cc1Cl)C(=O)NC(Cc1ccccc1)C(=O)O (configuration not stated) 4.79%
O=C(NCc1cccnc1)c1ccc2c(c1)OCO2 -4.15%
CS(=O)(=O)N(CC(=O)NCc1ccc2c(c1)OCO2)c1cccc(Cl)c1 0.858%
C=CCOc1ccc(NC(=O)C2CC(=O)N(C(C)C)C2)cc1 (configuration not stated) -0.242%
Oc1ccc(NCc2cccc(OCc3ccc(F)cc3)c2)cc1 -5.89%
Oc1cccc(C=NCc2ccccc2)c1 1.51%
Cc1cccc(C(=O)NCC(=O)OCc2nnc(-c3ccccc3)o2)c1 0.7%
COc1ccccc1NC(=O)C(C)OC(=O)CCNS(=O)(=O)c1cccc(C(F)(F)F)c1 (configuration not stated) 1.15%
O=C(NCc1ccco1)c1nc(-c2ccccc2)n(-c2ccccc2)n1 -2.2%
CCOc1cc(N2CCOCC2)c(OCC)cc1NC(C)C(=O)N1CCN(CC)CC1 (configuration not stated) -1.64%
CCCC(=O)c1ccc(O)cc1O 0.614%
Cc1nc(COC(=O)c2cc(O)c3ccccc3c2O)cs1 -1.16%
COCCN1CC(=O)N2C(c3cccc(C)c3)c3[nH]c4ccccc4c3C[C@H]2C1=O (some centres not stated) -2.11%
COc1ccc(C2CC(=O)c3c(C)nc(N4CCN(c5ccccc5)CC4)nc3C2)cc1 (configuration not stated) 0.827%
CCOCCCNC(=O)Cn1cc2c(n1)-c1c(oc(C(=O)N3CCCC3)c1C)CC2 0.254%
O=C(NC1CCCC1)c1cc(-c2ccc(Cl)cc2Cl)on1 -3.59%
CC1CN(C(=O)COC(=O)/C=C/c2ccccc2)CC(C)O1 (configuration not stated) -1.51%
Cc1cccc(OCCn2c(=S)[nH]c3ccccc32)c1 -3.36%
Cc1cccc(Nc2nc(NCc3ccco3)nc(N)c2[N+](=O)[O-])c1 -4.37%
CC1=CCC2C(=O)N(c3cccc(C(=O)N(C)C4CCCCC4)c3)C(=O)C2C1 (configuration not stated) 0.384%
CCN(CC)CCOc1ccc(C=NNc2nc3c([nH]2)c(=O)n(C)c(=O)n3C)cc1 -11.9%
COc1ccc(CNC(=O)c2nnn(-c3cccc(C(F)(F)F)c3)c2N)cc1 4.73%
CC(=O)Nc1ccc(C(=O)OCC(=O)/C(C#N)=C(\C)N)cc1 -2.9%
O=C(Nc1nccs1)c1ccc2nccnc2c1 -5.53%
CC1CCCCC1NC(=O)COC(=O)c1ccc2c(=O)n3c(nc2c1)CCC3 (configuration not stated) -1.1%
Cc1ccc(NC(=O)CCN2CCN(C/C=C/c3ccccc3)CC2)cc1C -7.29%
CCCCOc1ccc(-c2ncc(N)cn2)cc1 7.56%
O=C(O)CC1S/C(=N/N=C/c2ccc(-c3ccc(Cl)cc3[N+](=O)[O-])o2)NC1=O (configuration not stated) -8.04%
COc1ccccc1OCC(=O)Nc1ccccc1C(=O)N1CCCC1 -4.11%
COc1ccccc1NC(=O)c1ccc(-n2cccn2)nc1 -1.08%
CC12CC3(C)CC(C)(C1)CC(C(=O)NC1=NCCS1)(C2)C3 2.75%
Cc1oc(-c2cccs2)nc1CN1CCN(C2CCCC2)C(CCO)C1 (configuration not stated) -3.19%
COC(=O)c1nn(C)c(=O)[nH]c1=O 1.85%
CC(=O)c1c(C)[nH]c(C(=O)CSc2nnc(-c3ccco3)n2Cc2ccccc2)c1C 3.53%
CC1=NN(c2ccc(S(=O)(=O)O)cc2Cl)C(=O)C1 4.11%
CCCCN(C)C(=O)C1CCN(Cc2cccc(OCc3ccccc3)c2)CC1 -1.82%
O=C(NCc1ccc(F)cc1)C1CCCN1S(=O)(=O)c1ccccc1C(F)(F)F (configuration not stated) 4.09%
CCN1CCCC1CNC(=O)c1ccc2c(c1)N(Cc1cccc(Cl)c1)C(=O)c1ccccc1S2(=O)=O (configuration not stated) -7.05%
COC(=O)c1sc(S(=O)(=O)Nc2ccc(C)c(C)c2)c(C(=O)OC)c1C -4.84%
COc1cc2c(oc(=O)c3cc(C)cc(OC)c32)c2c(C3OC(C)C(O)C(C)(O)C3O)ccc(O)c12 (configuration not stated) -1.96%
COc1cccc(C2c3c(oc4ccccc4c3=O)C(=O)N2CCCN(C)C)c1OC (configuration not stated) -0.912%
Cc1[nH][nH]c(=O)c1C(c1ccc2c(c1)OCO2)c1c(C)[nH][nH]c1=O -2.41%
Cc1cccc(C)c1NC(=S)N(CCCN1CCN(C)CC1)Cc1cccs1 -1.78%
O=C(COC(=O)c1ccc([N+](=O)[O-])s1)Nc1ccccc1 -2.69%
O=C(Cc1ccc(Br)cc1)Nc1ncc([N+](=O)[O-])s1 -2.73%
